Experimental data reported in PubChem BioAssay (NCI).
This is part of a sample that, as a whole, favours compounds with a hit. Of some 83,000 tested, about 20% had one in any assay.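 96-well plates, one dose, 48 hours. Percent growth reported; active if below 10.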 Values without a mark were called inactive. Calls of active or inactive are those of the source.

Legend:
Assay in all cases: NCI-60 one-dose screen, 48 h (100 = growth as untreated, 0 = no growth, -100 = all killed)
Settings in all cases: 10 µM unless noted
SR leukemia = system: SR leukemia
RPMI-8226 leukemia = system: RPMI-8226 leukemia
OVCAR-8 ovarian = system: OVCAR-8 ovarian
OVCAR-5 ovarian = system: OVCAR-5 ovarian
OVCAR-4 ovarian = system: OVCAR-4 ovarian
SK-OV-3 ovarian = system: SK-OV-3 ovarian
IGROV1 ovarian = system: IGROV1 ovarian
OVCAR-3 ovarian = system: OVCAR-3 ovarian
HS 578T breast = system: HS 578T breast
NCI/ADR-RES ovarian = system: NCI/ADR-RES ovarian

SMILES	growth (SR leukemia)	growth (RPMI-8226 leukemia)	growth (OVCAR-8 ovarian)	growth (OVCAR-5 ovarian)	growth (OVCAR-4 ovarian)	growth (SK-OV-3 ovarian)	growth (IGROV1 ovarian)	growth (OVCAR-3 ovarian)	growth (HS 578T breast)	growth (NCI/ADR-RES ovarian)
COc1ccc(NC(=O)c2sc3nc(C)c(C(O)c4ccccc4)cc3c2N)cc1 (stereo not drawn)	4.79% (active)	11.8%	27.6%	37.9%	78%	24.1%	36.6%	8.68% (active)	22.8%	10.6%
COc1cc(OC)cc(C2C(C#N)=C(N)Oc3c2ccc2ccc(O)cc32)c1 (stereo not drawn)	12.6%	8.83% (active)	18.1%	33.1%	55.6%	42.3%	14.3%		53.2%	-8.97% (active)
CCCCCCCCn1ccc2cc(NC(=O)Cn3cc(CN4CCN(CC)CC4)nn3)ccc21	2.27% (active)	-10.7% (active)	83%	94%	81.5%	99.6%	88.6%		86.2%	97.7%
CCOc1ccc(/C=N\N=C\c2ccc(OCC)cc2)cc1	64.3%	107%	74.5%	76.9%	94.1%	101%	78.5%	114%	106%	78.1%
CO[C@H](C(=O)[C@@H](O)[C@@H](C)O)[C@@H]1Cc2cc3cc(O[C@H]4C[C@@H](O[C@H]5C[C@@H](O)[C@H](O)C(C)O5)[C@H](O)C(C)O4)c(C)c(O)c3c(O)c2C(=O)[C@H]1O[C@H]1C[C@@H](O[C@H]2C[C@@H](O[C@H]3C[C@@H](OC)[C@H](O)C(C)O3)[C@@H](O)C(C)O2)C(O)(O)C(C)O1 (stereo partly drawn)	13.5%	9.26% (active)	9.53% (active)	14.5%	21.7%	14.6%	22.3%		25.3%	87.3%
Cc1c(N2CN3C[C@H](C)N4CN(c5c(C)n(C)n(-c6ccccc6)c5=O)CN5C[C@@H](C)N(C2)C3C54)c(=O)n(-c2ccccc2)n1C (stereo partly drawn)	38.1%	96%	104%	106%	103%	99.2%	102%		95.9%	97.2%
CCc1cccc(Sc2cc(C(=O)N3Cc4ccc(OCCN(C)C)cc4C3)ccc2O)c1	19.9%	29.3%	24.1%	110%	53.2%	37.7%	59.8%	67.3%	95.4%	50.4%
Oc1c(CN2CCCC2)cc(COCc2ccccc2)c2cccnc12	12.4%	16.7%	9.92% (active)	43.1%	14.3%	-4.92% (active)	16.4%	18.1%	64.5%	-7.48% (active)
C=CC(C)(O)CC/C=C(\CO)C(=O)OC1C(C)OC(O[C@](C)(C=C)CC/C=C(\CO)C(=O)O[C@H]2C[C@@]3(C(=O)OC4OC(CO)C(O)C(O)C4OC4OC(C)C(OC5OC(CO)C(O)C5O)C(OC5OC(CO)C(O)C(O)C5O)C4O)C(CC2(C)C)C2=CCC4[C@@]5(C)CC[C@H](OC6OC(COC7OC(C)C(O)C(O)C7OC7OCC(O)C(O)C7O)C(O)C(O)C6NC(C)=O)C(C)(C)C5CC[C@@]4(C)[C@]2(C)C[C@H]3O)C(O)C1O (stereo partly drawn)	-26.7% (active)	41.4%	10.3%	11.8%	-29.2% (active)	-79.8% (active)	-49.2% (active)	-94% (active)	-31.4% (active)	17.5%
COC(=O)C1=C(C)NC(C)=C(C(=O)OCC(C)C)C1c1ccccc1[N+](=O)[O-] (stereo not drawn)	20.3%	53.1%	61.6%	98.7%	51.8%	82.7%	56.9%	56.5%	112%	48.8%
O=C(CCCCNC(=O)c1cc(=O)c(O)co1)Nc1ccccc1	14.3%	50.4%	93.6%	119%	79.3%	119%		47.4%	92.9%	87%
O=C(CCC(=O)c1nc2ncccc2[nH]1)NN1C(=O)CSC1c1ccc(Cl)cc1 (stereo not drawn)	55.9%	87.1%	101%	106%	94.1%	100%	86.7%		101%	100%
CCOC(=O)Cn1c(=O)c2c3ccccc3n(C)c2n2nnc(-c3ccccc3)c12	-50.7% (active)	65%	113%	74.3%	102%	117%		100%	82.1%	85.7%
